Among the data in patent US20200172896, “EVOLUTION OF BIOACTIVE SEQUENCE-DEFINED SYNTHETIC POLYMERS USING DNA-TEMPLATED POLYMERIZATION” (President and Fellows of Harvard College, published 2020) are binding signal values, retold here.

In the assay the target is PCSK9 (Homo sapiens, UniProt Q8NBP7;Q8NBP7 Q8NBP7:31-152,Q8NBP7:153-692). Kind of assay: SPR; vs PCSK9-A5; salmon sperm DNA. As to conditions: tags: ACROBiosystems PC9-H5223; label: 5' dual biotin-iSp18; ssDNA; as PCSK9-A5 except codon 13 CAC unmodified [codon 13 CAC (nt 55-57) unmodified; other codons as PCSK9-A5 (including phenol at codon 9 TTT nt 43-45, cyclopentyl at codon 14 CTT nt 58-60)]. (Surface plasmon resonance follows binding to a sensor surface in real time, without labels.)
PCSK9, sequence (Q8NBP7 31-152, chain 1 of 2): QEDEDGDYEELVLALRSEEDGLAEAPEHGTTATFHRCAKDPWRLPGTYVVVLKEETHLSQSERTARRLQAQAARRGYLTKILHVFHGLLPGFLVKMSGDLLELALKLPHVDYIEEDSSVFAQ
PCSK9, sequence (Q8NBP7 153-692, chain 2 of 2): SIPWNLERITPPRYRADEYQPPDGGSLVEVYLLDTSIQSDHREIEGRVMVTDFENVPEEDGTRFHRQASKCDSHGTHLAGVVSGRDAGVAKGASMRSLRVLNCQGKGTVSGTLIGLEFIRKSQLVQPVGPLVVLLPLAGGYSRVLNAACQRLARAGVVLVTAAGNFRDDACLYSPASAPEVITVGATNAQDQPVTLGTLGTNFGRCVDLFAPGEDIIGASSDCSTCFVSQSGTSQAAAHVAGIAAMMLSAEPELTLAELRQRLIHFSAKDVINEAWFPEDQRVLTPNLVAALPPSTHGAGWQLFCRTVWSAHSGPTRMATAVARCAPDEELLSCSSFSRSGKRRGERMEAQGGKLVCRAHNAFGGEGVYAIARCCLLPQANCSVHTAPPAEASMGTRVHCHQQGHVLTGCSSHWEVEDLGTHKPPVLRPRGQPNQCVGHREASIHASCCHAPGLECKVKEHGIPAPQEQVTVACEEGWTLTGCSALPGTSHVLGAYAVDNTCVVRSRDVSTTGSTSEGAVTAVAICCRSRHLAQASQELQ

Regarding “CGAATCAGATTGGACCAGCCACGTTACTGATTCTTCTACCGTTTTTGCCCCCGGCACCTTCTGGAGTCCAGATGTAGGTAG”, the binding signal was ~2 fold reduction in affinity.
